Screening results as filed in PubChem BioAssay.
Shiga toxin inh: Shiga toxin inhibition | actives 9.2% (n = 290,000) | inhibition, % at 38.7 µM | Vero cells, Shiga toxin protein synthesis inhibition reporter; in the data active = inhibition mostly above about 28%, no sharp cut-off; inactive = mostly below about 43%; note: 0% is about no effect
AmpC inh no detg: inhibitors of E. coli AmpC beta-lactamase without detergent. Potency, µM (top dose mostly 57.1 µM), for inactives: at the top dose activity change, negative = inhibition, hits mostly inhibitors. actives 0.52% (n = 330,000). P00811. AID 485341. AmpC nitrocefin hydrolysis, absorbance 480 nm, 0.0001% Triton;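 note: potency is the fitted concentration of half-maximal effect; plate controls were no compound for no effect and no enzyme for full effect; nearly all actives have a fitted effect of over 20% in size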
Target sequence (P00811 whole entry, looked up): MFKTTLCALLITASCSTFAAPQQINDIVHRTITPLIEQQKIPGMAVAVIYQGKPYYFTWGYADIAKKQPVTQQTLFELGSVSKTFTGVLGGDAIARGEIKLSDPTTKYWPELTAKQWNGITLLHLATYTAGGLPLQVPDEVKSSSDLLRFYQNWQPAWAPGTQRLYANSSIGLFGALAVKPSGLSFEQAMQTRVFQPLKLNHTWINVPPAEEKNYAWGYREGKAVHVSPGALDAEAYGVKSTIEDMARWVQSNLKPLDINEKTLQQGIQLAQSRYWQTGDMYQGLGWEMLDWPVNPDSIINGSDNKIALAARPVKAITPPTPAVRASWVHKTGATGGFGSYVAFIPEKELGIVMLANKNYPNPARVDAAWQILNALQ
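AmpC (5.3 nM in the dispensed reagent) in 20 mM phosphate pH 7.0 with 0.01% (detergent screen) or 0.0001% Triton X-100 was preincubated with compounds for 15 min at room temperature. Nitrocefin was then added from an 800 uM solution, and hydrolysis was followed at 480 nm.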
AMA1-RON2 inh: disrupts binding of P. falciparum AMA1 to RON2. AID 720542. AlphaScreen AMA1-biotinylated RON2 peptide binding. Potency, µM (series often up to 58.2 µM), for the others: top-dose activity change, negative = inhibition, hits mostly inhibitors. actives 0.2% (n = 360,000);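 note: potency is the fitted concentration of half-maximal effect; 0% = vehicle wells and -100% = peptide control; nearly all actives have a fitted effect of over 45% in size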
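AMA1 (3D7) with his tag at 25 nM final met compounds first, then biotinylated RON2 peptide at 25 nM; detection used donor plus acceptor beads, 10 µg/mL apiece, read by AlphaScreen after 30 min at room temperature.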
SARS PLpro yeast: SARS-CoV PLP inhibition in yeast | S. cerevisiae expressing SARS-CoV PLpro, growth rescue | Potency, µM (highest dose often 32.9 µM), inactives show at the top dose activity, positive = growth rescue, most hits filed as activators | actives 0.19% (n = 330,000) | AID 485353; calls by dose curve; note: potency is the fitted concentration of half-maximal effect; 0% is about no effect; nearly all actives have a fitted effect of over 55% in size
CHX counter: counter-screen hit for Shiga toxin inhibitors, cycloheximide; actives 12% (n = 300,000); cell reporter, cycloheximide protein synthesis inhibition counterscreen; AID 2314; max response, %; in the data active = max response mostly above about 13%, no sharp cut-off; inactive = mostly below about 14%; note: read at 38.3 µM for the half of the compounds with a filed dose; 0% is about no effect
AmpC inh detg: AmpC beta-lactamase inhibition with detergent present. P00811. AmpC hydrolysis of nitrocefin, absorbance 480 nm, 0.01% Triton. Potency, µM (titrated, usually from 114 µM), without a hit: top-dose activity change, negative = inhibition, actives largely listed as inhibitors. actives 0.041% (n = 370,000). AID 485294;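 note: potency is the fitted concentration of half-maximal effect; 0% = no-compound wells and -100% = no-enzyme wells; nearly all actives have a fitted effect of over 25% in size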
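20 mM phosphate pH 7.0 + 0.01% (detergent screen) or 0.0001% Triton X-100; 5.3 nM AmpC reagent; cpd preinc 15 min RT; nitrocefin (800 uM stock) to start; A480 q20 s × 4 min; Activity was normalised to no-enzyme and no-compound control wells.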
* marks the source's active call; other numbers are inactive results; ? = inconclusive; · = no result given; [ ] = another dose, or the depositor's remark. Shown is part of a subset that was picked to be rich in hits. Unless noted, calls come from the whole dose curve; as a rule, active = well fitted curve in the direction sought with a large enough effect; inconclusive = small, poorly fitted or top-dose-only effect, or another doubt; inactive = no such curve, though single readings can be large; an effect the other way counts as inactive or inconclusive.

SMILES | Shiga toxin inh | AmpC inh no detg | AMA1-RON2 inh | SARS PLpro yeast | CHX counter | AmpC inh detg
COc1ccc(-c2noc(-c3cccs3)n2)cc1OC | 69* | -6% | 6% | -1% | 52* | 0%
COc1cccc2c3c(c(=O)[nH]c12)CC(C)(C)O3 | · | · | -6% | · | · | ·
Cn1nc(-c2ccccc2)c(/C=N/O)c1Cl | 9 | -15% | 0% | 1% | 12 | 6%
COc1cc(S(=O)(=O)N2CCOCC2)cc(C(=O)OCC(=O)NC2CCCCC2)c1OC | · | 51% | -6% | 9% | · | 4%
O=C(Nn1cnnc1)C1Cc2ccccc2CN1S(=O)(=O)c1ccc(F)cc1 (stereo not given) | 6 | -3% | 1% | 2% | 3 | -5%
COc1ccc2cc(-c3cc(C(=O)OCC(=O)NC4CCS(=O)(=O)C4)c4ccccc4n3)ccc2c1 (stereo not given) | 30 | -43% | 14%[11.6 µM] | -11% | 26* | -7%
CCN1CCN(c2nc3ccccc3nc2C(C#N)S(=O)(=O)c2ccc(C)cc2)CC1 (stereo not given) | -10 | 57% | 10% | -1% | 8 | -17%
O=[N+]([O-])c1cccc(NC(=S)NCCc2ccccc2)c1 | 60* | 3% | -1% | -66% | 39* | -10%
COc1ccc2cc(-c3[nH]ncc3CN3CCCCO3)ccc2c1 | 57* | 32% | -11% | -2% | 20* | 9%
CC(=O)N1CCC(=NNc2nc3ccccc3[nH]2)CC1 | 35* | -36% | -9% | -6% | 31* | 2%
COc1ccc(C(O)c2ccccc2OP(=O)(N(C)C)N(C)C)cc1 (stereo not given) | 9 | -5% | -4% | 1% | -3 | 2%
c1ccn2c(SCc3cn4ccsc4n3)nnc2c1 | 54* | ? | -2% | 8% | 40* | 0%
CCN(CC)CCCNC(=O)Cc1c(C(=O)O)n(C)c2ccccc12 | -9 | -19% | -5% | -2% | -4 | ?
Cc1ccc(-c2nc3ccccc3s2)cc1NC(=O)c1cc(-n2cnnc2)ccc1Cl | 85* | -7% | -1% | 0% | 38* | -14%
O=C(O)/C=C/C(=O)Nc1ccccc1C(=O)Nc1ccccc1 | 33 | -27% | 0% | 0% | 20 | -7%
Cc1cc(C(C)(C)C)ccc1OCCN(C)C | -18 | -9% | -2% | 0% | -1 | ?
O=C(Cn1cc(/C=N/NC(=O)c2ccccc2Br)c2ccccc21)Nc1ccc(F)cc1 | -13 | 14µM* | 1% | 4% | -3 | -9%
Cn1c(N)c(C(=O)COC(=O)CCCc2c[nH]c3ccccc23)c(=O)n(C)c1=O | -10 | 32% | -4% | 15% | -5 | ?
Cc1ccccc1S(=O)(=O)Cc1ccc(C(=O)NCc2ccco2)o1 | -4 | -7% | -11% | 1% | 2 | ?
CN(C)C(=O)CSc1nnc([C@@H](N)Cc2ccccc2)o1 | -4 | -7% | 75% | 3% | 0 | -15%
Fc1ccc(-n2c(Cn3nnc4ccccc43)n[nH]c2=S)cc1 | -13 | -1% | 16% | 1% | -3 | -11%
Cc1cc(C)nc(SCC(=O)Nc2ccc3c(c2)OCO3)n1 | 8 | -10% | 5% | 6% | 8 | 4%
C=CCc1cccc2cc(C(=O)NC3CCCCC3)c(=O)oc12 | 88* | -9% | 5% | 6% | 28 | ?
NC(=NCc1ccco1)NC(=O)c1ccccc1 | 21* | -14% | 8% | -4% | 27* | -4%
Cc1ccc(-c2ccc(SCC(=O)NC3CCCCC3)nn2)cc1 | 25 | -7% | 3% | 5% | 7 | 3%
SMILES | Shiga toxin inh | AmpC inh no detg | AMA1-RON2 inh | SARS PLpro yeast | CHX counter | AmpC inh detg
CC1(C(=O)NCc2cc(F)cc(C(F)(F)F)c2)C=CC2(CCCCC2)N1C(=O)c1ccccc1 (stereo not given) | -6 | -2% | -5% | -6% | -1 | ?
CCCCOC(=O)Nc1ccc(C(=O)OCCC)cc1 | 134* | -22% | -10% | -7% | 29* | -12%
COc1ccc(NC(=O)C/C(C)=N/NC(=O)c2ccco2)c([N+](=O)[O-])c1 | 93* | 27% | 38% | -3% | 19* | -1%
Cc1ccc(-c2cc(N)n(Cc3ccc(Cl)cc3)n2)cc1 | 33 | -26% | -25% | -6% | 22 | ?
CCN(CC)c1ccc(C=Nc2ccc(N(C)C)cc2)c(O)c1 | 91* | -19% | -29% | -14% | 54* | 3%
COc1ccc(OC)c(/C=C2\N=C(c3ccccc3)OC2=O)c1 | · | -25% | 1% | 8% | -2 | -14%
CCOC(=O)c1[nH]c(C)c(C(=O)NC(C)(C)C)c1C | -19 | -6% | 0% | -11% | -1 | ?
Cc1cccn2c(=O)c(/C=N/O)c(N3CCCCC3)nc12 | -22 | -19% | 2% | -3% | -1 | 2%
Cc1c(Br)cccc1NC(=O)c1sccc1-n1cccc1 | -12 | -41% | -12% | ? | 13 | -7%
CC1=NN(C(N)=S)C(=O)C1N=Nc1ccccc1Cl (stereo not given) | · | -32% | 69% | -7% | 18* | ?
Cc1cc(F)ccc1-c1cc(C(=O)Nc2ccc(F)cc2)[nH]n1 | · | · | -6% | · | · | ·
CCOC(=O)Cc1csc(NC(=O)/C=C\c2ccccc2Cl)n1 | 53* | -10% | -7% | -1% | 23* | -4%
COC(=O)c1c(C)n(Cc2ccc3c(c2)OCO3)c2ccc(O)cc12 | 11 | -47% | -1% | -9% | 16* | 1%
CCOc1ccc(-c2cc(C(=O)NCCc3ccc(OC)c(OC)c3)[nH]n2)cc1 | · | · | · | · | · | 0%
Cc1ccc(NC(=O)Nc2cccc(Cl)c2)c(C(=O)O)c1 | 56 | -21% | -2% | 0% | 24* | 3%
O/N=C/c1ccnc(SCc2ccccc2)n1 | 64* | -28% | -3% | -1% | 31* | 0%
C(=NN1CCCCCC1)c1ccccc1 | · | · | -19% | · | · | ·
CCOc1cc(/C=C2\SC(=N)N(c3nccs3)C2=O)ccc1OCCN1CCOCC1 | -5 | 227% | 72% | -7% | -3 | ?
Cc1cc(C(=O)CNCc2ccco2)c(C)n1-c1ccc(F)cc1 | 74* | 2% | 0% | -9% | 38* | -7%
CCCCOC(=O)c1ccc(NC(=O)c2cc(-c3ccccc3)on2)cc1 | · | · | · | · | · | 22%
COc1cccc(-c2nnc(NC(=O)Cc3cccs3)s2)c1 | 32 | -6% | 2% | 1% | 22* | 0%
Cc1nn(C)cc1/C=N/NC(=S)Nc1ccccc1 | 175* | -15% | 26% | 13% | 71* | 1%
CCC(C(=O)N1CCN(c2ccc(OC)cc2)CC1)n1nc(C)n2c(cc3occc32)c1=O (stereo not given) | · | · | · | · | · | -7%
